This is an account of results in the supplement of paper PMC10849652.

The full data set covers some 7,900 targets. This sample favours those with a hit. About 0.6% of all pairs of compound and target were hits. Unmarked numbers belong to inactive results.

Sequence of UniProt Q96DE0 (Q96DE0 whole entry, looked up): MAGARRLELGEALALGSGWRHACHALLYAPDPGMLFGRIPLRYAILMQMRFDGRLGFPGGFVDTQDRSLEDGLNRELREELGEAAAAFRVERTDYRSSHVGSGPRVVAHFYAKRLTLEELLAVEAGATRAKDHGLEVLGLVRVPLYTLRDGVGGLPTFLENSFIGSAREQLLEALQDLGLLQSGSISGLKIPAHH
Sequence of MTHFD1, A0A384N5Y3 (A0A384N5Y3 whole entry, looked up): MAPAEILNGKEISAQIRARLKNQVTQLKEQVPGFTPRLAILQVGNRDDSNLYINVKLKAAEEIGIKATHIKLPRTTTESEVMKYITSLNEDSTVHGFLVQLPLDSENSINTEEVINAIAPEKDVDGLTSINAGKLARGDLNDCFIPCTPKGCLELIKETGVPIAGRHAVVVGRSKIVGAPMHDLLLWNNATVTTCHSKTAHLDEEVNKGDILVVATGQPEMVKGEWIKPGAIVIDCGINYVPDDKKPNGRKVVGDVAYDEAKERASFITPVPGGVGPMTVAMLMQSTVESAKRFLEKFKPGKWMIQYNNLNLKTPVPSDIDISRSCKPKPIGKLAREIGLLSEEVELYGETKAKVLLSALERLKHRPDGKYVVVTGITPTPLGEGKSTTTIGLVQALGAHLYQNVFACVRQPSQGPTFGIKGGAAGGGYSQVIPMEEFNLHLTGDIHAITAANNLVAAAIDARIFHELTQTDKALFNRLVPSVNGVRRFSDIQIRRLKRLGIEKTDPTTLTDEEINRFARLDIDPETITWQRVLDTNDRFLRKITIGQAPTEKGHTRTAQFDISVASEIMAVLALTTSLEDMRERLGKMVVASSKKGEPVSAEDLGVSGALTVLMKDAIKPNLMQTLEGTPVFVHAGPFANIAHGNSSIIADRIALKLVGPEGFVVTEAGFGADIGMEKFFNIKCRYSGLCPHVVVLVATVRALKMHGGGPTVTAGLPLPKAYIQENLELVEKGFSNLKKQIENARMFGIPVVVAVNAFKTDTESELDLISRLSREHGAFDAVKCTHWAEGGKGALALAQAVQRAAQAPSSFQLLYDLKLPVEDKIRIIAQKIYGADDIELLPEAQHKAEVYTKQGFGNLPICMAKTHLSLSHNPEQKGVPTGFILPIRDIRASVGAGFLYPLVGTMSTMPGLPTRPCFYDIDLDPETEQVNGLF
Sequence of UniProt P19338 (P19338 whole entry, looked up): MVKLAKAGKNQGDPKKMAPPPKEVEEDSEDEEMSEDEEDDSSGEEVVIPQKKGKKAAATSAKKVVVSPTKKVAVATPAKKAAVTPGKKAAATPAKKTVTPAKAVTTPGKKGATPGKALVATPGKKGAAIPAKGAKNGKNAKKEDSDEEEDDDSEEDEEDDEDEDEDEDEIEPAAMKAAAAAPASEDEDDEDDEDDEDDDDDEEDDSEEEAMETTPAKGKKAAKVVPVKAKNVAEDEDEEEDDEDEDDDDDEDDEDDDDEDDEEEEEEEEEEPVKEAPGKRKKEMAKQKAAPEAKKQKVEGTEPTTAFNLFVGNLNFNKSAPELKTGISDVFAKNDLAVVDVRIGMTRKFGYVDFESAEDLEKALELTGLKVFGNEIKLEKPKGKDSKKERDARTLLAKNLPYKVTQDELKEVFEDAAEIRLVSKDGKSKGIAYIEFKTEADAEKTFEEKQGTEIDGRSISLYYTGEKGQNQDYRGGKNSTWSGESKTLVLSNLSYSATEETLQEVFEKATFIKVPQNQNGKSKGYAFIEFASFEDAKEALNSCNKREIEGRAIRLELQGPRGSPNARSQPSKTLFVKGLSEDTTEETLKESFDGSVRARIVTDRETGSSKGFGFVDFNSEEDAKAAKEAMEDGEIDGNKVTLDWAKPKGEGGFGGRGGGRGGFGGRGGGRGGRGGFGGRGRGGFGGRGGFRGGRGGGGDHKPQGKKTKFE
Sequence of UniProt Q9NXX6 (Q9NXX6 whole entry, looked up): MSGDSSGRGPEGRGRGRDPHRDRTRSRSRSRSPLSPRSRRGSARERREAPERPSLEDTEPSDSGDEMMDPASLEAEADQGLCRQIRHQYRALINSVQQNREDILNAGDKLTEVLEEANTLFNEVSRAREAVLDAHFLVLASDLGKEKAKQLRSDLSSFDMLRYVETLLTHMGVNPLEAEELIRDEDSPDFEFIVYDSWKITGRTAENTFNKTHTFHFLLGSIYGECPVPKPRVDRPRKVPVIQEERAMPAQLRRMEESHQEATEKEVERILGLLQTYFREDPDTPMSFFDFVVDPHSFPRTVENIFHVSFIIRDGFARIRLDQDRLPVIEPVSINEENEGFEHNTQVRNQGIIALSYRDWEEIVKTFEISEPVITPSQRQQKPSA
Sequence of UniProt P20585 (P20585 whole entry, looked up): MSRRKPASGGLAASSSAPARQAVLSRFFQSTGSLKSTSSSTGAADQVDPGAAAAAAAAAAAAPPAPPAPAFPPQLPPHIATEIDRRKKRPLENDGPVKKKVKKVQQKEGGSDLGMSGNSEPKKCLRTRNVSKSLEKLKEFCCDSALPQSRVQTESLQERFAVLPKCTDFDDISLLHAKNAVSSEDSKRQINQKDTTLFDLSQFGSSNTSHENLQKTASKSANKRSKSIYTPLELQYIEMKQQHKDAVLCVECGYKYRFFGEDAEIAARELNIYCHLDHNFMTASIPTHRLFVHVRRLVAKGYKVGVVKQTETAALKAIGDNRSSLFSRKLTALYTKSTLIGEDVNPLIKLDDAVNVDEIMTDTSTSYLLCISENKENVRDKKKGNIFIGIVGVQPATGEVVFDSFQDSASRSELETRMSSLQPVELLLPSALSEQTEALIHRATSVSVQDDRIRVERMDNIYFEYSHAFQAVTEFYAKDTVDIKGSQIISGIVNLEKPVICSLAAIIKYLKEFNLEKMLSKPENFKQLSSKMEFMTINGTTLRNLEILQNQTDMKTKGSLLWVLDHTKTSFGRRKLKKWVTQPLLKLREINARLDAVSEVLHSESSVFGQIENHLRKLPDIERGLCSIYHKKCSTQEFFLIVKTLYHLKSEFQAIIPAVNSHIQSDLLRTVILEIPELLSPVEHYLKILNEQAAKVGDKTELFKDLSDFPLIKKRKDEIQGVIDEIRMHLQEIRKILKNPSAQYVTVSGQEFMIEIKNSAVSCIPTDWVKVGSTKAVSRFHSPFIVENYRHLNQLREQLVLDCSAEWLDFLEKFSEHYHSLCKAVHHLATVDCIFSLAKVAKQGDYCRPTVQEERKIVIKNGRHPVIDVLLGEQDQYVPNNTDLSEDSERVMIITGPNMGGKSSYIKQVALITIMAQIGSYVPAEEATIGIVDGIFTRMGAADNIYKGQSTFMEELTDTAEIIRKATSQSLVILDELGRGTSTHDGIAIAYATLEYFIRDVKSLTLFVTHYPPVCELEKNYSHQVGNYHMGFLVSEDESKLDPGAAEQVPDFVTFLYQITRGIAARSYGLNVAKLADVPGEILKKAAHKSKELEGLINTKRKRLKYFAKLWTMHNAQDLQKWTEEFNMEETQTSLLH
Sequence of UniProt Q9H019 (Q9H019 whole entry, looked up): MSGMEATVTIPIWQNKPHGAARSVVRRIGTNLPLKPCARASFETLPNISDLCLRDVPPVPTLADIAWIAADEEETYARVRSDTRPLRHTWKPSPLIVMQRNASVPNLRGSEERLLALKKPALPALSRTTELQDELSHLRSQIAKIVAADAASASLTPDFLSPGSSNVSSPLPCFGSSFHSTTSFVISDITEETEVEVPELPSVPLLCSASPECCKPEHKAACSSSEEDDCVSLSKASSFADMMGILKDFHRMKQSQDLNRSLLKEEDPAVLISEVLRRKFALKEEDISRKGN
Sequence of UniProt Q9NRP0 (Q9NRP0 whole entry, looked up): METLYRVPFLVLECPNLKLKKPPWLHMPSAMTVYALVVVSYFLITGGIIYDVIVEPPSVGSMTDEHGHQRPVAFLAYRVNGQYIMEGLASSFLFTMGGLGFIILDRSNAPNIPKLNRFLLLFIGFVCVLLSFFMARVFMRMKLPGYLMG
Sequence of UniProt Q01804 (Q01804 whole entry, looked up): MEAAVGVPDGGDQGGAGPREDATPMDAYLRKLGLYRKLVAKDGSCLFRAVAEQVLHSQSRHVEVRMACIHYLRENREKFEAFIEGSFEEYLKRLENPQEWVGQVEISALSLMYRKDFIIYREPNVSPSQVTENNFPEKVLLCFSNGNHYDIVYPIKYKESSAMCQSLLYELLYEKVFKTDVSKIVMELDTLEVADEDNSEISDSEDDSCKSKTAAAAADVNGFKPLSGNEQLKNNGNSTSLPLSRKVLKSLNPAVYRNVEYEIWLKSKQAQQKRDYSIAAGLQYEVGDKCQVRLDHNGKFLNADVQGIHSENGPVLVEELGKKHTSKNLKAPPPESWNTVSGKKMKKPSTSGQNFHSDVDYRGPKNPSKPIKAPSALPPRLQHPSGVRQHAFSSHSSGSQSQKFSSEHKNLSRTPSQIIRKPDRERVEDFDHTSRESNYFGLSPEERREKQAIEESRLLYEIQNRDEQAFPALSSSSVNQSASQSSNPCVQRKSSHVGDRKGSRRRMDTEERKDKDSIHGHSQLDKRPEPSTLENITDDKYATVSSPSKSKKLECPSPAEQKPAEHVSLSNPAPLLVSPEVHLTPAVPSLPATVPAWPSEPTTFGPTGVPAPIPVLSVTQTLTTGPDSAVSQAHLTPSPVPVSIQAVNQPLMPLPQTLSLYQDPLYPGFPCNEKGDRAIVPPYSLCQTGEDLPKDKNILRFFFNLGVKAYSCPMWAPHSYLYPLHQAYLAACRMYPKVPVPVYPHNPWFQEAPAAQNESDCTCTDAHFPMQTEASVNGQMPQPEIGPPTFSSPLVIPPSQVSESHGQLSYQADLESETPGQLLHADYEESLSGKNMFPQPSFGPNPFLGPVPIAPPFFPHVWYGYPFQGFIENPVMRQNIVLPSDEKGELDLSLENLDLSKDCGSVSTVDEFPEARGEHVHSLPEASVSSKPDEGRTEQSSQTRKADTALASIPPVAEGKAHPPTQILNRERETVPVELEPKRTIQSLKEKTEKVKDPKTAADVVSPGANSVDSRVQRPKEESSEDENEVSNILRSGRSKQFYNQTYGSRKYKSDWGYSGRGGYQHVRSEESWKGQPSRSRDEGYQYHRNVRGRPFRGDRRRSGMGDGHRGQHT

Compound in one test: Cc1ccc(NC(=O)c2ccc(CN3CC[C@H](N(C)C)C3)c(C(F)(F)F)c2)cc1Nc1nccc(-c2cncnc2)n1 [bafetinib]
Briefly: log2 fold change, soluble protein after heating vs DMSO (PISA); higher = thermal stabilisation; K562 cells, 10 uM, 30 min; active = over 0.2 and 3.5 SD of the protein, either way, in both replicates (recomputed). The gist of the method:
(§1)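 Aliquots of K562 cells (2×10^6 cells/mL) treated with 10 μM compound for 30 min were heated for 3 min over 48°C-58°C. After pooling and extraction in PBS with 0.5% NP-40 at 4°C, soluble protein from a 21,000xg, 90 min spin was quantified by TMTpro 16plex LC-MS/MS with channel sums equalised. Thermal stability is expressed against control samples, from duplicates, as a log2 fold change.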
Regarding NECTIN2 (UniProt Q92692), the log2 fold change is 0.03. NCAPH (UniProt Q15003): the log2 fold change is 0.015. Still for that read-out and setting: in the case of OSBPL8 (UniProt Q9BZF1) it was 0.182. Same read-out and setting: to MPHOSPH10 (UniProt O00566) belongs 0.137. As for MTHFD1, A0A384N5Y3, the log2 fold change is 0.099. The same measure, in the same setting: to OXA1L (UniProt Q15070) belongs -0.152. NPC1 (UniProt O15118): the log2 fold change was -0.211 (active). As for MYO19 (UniProt Q96H55), the log2 fold change was 0.007. As to NCKAP1 isoform 2 (UniProt Q9Y2A7), the log2 fold change was -0.028.

On to NSMCE4A (UniProt Q9NXX6), for which the log2 fold change was -0.145.

As to MSTO1 (UniProt Q9BUK6), the log2 fold change is -0.03.

As to NDUFA7 (UniProt M0R0N0), the log2 fold change was -0.052. Same read-out and setting: in the case of MUL1 (UniProt Q969V5) it was -0.018; in that of MKNK1 (UniProt Q9BUB5), 0.088; in that of NDUFS4 (UniProt O43181), -0.083.

On to NUCKS1 (UniProt Q9H1E3), for which the log2 fold change is -0.114.

Consider MSH3 (UniProt P20585), for which the log2 fold change is -0.012. On the same count and under the same terms, to NMU (UniProt P48645) belongs -0.01; to OSTC (UniProt Q9NRP0), -0.137; to NDUFB8 (UniProt O95169), -0.029. On the same count and under the same terms, to NFX1 (UniProt Q12986) belongs -0.044. Turning to ORC5 (UniProt O43913), the log2 fold change was 0.01. As for NUDT16 (UniProt Q96DE0), the log2 fold change was -0.044.

For MRPL50 (UniProt Q8N5N7), the log2 fold change was -0.079.

NOSIP (UniProt Q9Y314): the log2 fold change was 0.085. For NSMCE2 (UniProt Q96MF7), the log2 fold change is -0.059. The same measure, in the same setting: to NA, A0A096LPI6 belongs -0.076. On the same count and under the same terms, to MRPS35 (UniProt P82673) belongs 0.038. Still for that read-out and setting: to NA, A0A2R8Y3M9 belongs -0.605. Turning to MND1 (UniProt Q9BWT6), the log2 fold change was -0.168.

On to NOL11 (UniProt Q9H8H0), for which the log2 fold change is -0.042. On the same count and under the same terms, to NCAPG (UniProt Q9BPX3) belongs 0.076; to OTUD4 (UniProt Q01804), 0.069; to MTFR1L (UniProt Q9H019), -0.1. The same measure, in the same setting: in the case of NFYC (UniProt Q13952) it was -0.017. Same read-out and setting: in the case of MXRA7 (UniProt P84157) it was -0.074; in that of MRPS27 isoform 2 (UniProt Q92552), 0.181. NCL (UniProt P19338): the log2 fold change was 0.272.

Consider NPEPPS (UniProt P55786), for which the log2 fold change is 0.031.

Compound in another test: Cc1cccc(CC(=O)N2CCc3c2ccc(-c2cn(C)c4ncnc(N)c24)c3F)n1
Described as above. The gist of the method: as §1
For NECTIN2 (UniProt Q92692), the log2 fold change was -0.023. On the same count and under the same terms, to NCAPH (UniProt Q15003) belongs 0.022; to OSBPL8 (UniProt Q9BZF1), 0.049; to MPHOSPH10 (UniProt O00566), -0.045. Take MTHFD1, A0A384N5Y3: the log2 fold change is -0.055. As to OXA1L (UniProt Q15070), the log2 fold change is -0.032. On the same count and under the same terms, to NPC1 (UniProt O15118) belongs -0.02; to MYO19 (UniProt Q96H55), -0.068. As for NCKAP1 isoform 2 (UniProt Q9Y2A7), the log2 fold change was 0.08. Same read-out and setting: in the case of NSMCE4A (UniProt Q9NXX6) it was -0.144. Still for that read-out and setting: to MSTO1 (UniProt Q9BUK6) belongs 0.028; to MUL1 (UniProt Q969V5), 0.042. In the case of MKNK1 (UniProt Q9BUB5), the log2 fold change is 0.057. Same read-out and setting: to NDUFS4 (UniProt O43181) belongs 0.017. Take NUCKS1 (UniProt Q9H1E3): the log2 fold change was -0.128. For the target MSH3 (UniProt P20585), the log2 fold change is 0.051. The same measure, in the same setting: to NMU (UniProt P48645) belongs 0.152; to OSTC (UniProt Q9NRP0), 0.027. Take NDUFB8 (UniProt O95169): the log2 fold change is -0.002.

With NFX1 (UniProt Q12986), the log2 fold change was -0.026. Still for that read-out and setting: in the case of ORC5 (UniProt O43913) it was 0.027; in that of NUDT16 (UniProt Q96DE0), -0.035; in that of MRPL50 (UniProt Q8N5N7), -0.035. On to NOSIP (UniProt Q9Y314), for which the log2 fold change was 0.066. On to NSMCE2 (UniProt Q96MF7), for which the log2 fold change was 0.282 (active). The same measure, in the same setting: in the case of NA, A0A096LPI6 it was -0.043; in that of MRPS35 (UniProt P82673), 0.115. On the same count and under the same terms, in the case of NA, A0A2R8Y3M9 it was 0.19. As for MND1 (UniProt Q9BWT6), the log2 fold change is 0.042. On the same count and under the same terms, in the case of NOL11 (UniProt Q9H8H0) it was 0.017; in that of NCAPG (UniProt Q9BPX3), 0.06. On the same count and under the same terms, in the case of OTUD4 (UniProt Q01804) it was -0.016. Still for that read-out and setting: to MTFR1L (UniProt Q9H019) belongs 0.305.

Consider NFYC (UniProt Q13952), for which the log2 fold change is -0.041.

As to MXRA7 (UniProt P84157), the log2 fold change is -0.075. As to MRPS27 isoform 2 (UniProt Q92552), the log2 fold change was 0.099. For NCL (UniProt P19338), the log2 fold change is 0. As for NPEPPS (UniProt P55786), the log2 fold change is 0.011.
